The source of these data is the supplement of paper PMC7724964.

Common to all, as to experiment: phage ELISA signal ratio (GST-PRM binding over GST background); higher = stronger binding of peptide-phage to the PRM
Background: An ELISA detects its analyte on a solid surface through an enzyme-linked reagent.

Experiment [1] addresses MSH6 89-203 PWWP (domain begin residue: 89, domain end residue: 203), P52701. The gist of the method: (§1)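 Each value is the phage ELISA signal on the glutathione S-transferase (GST)-domain fusion divided by the signal on GST alone. Human peptide recognition domains were expressed in 96-well plates, fused to the C-terminus of GST, and selected against an M13 phage library carrying randomized, cysteine-free, glycine-flanked hexadecapeptides on the gene-8 major coat protein. After five selection rounds, approximately 48 individual clones from rounds 4 and 5 were tested by phage ELISA, and positive clones were sequenced.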

In experiment [2] the target is SETD1A 2-220 RRM_1 (domain begin residue: 2, domain end residue: 220), O15047. The gist of the method:
as §1

Experiment [3] deals with T1, NR1H3 204-447 Hormone_recep (domain begin residue: 204, domain end residue: 447), Q13133.
T1 chain: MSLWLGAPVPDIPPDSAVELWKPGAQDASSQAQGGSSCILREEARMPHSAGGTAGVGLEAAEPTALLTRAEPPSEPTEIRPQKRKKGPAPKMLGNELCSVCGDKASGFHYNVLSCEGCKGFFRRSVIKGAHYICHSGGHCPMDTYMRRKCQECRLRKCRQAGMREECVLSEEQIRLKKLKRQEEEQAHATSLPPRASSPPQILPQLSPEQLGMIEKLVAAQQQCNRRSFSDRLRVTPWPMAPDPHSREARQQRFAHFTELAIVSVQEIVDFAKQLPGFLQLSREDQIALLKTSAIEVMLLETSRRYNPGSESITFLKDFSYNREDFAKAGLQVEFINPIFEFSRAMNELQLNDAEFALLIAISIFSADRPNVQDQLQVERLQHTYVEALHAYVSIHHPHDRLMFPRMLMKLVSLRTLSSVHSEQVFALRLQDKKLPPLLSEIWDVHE
The gist of the method: as §1

Experiment [4] deals with NR5A1 221-461 Hormone_recep (domain begin residue: 221, domain end residue: 461), Q13285. An outline of the steps:
as §1

Experiment [5] deals with T2, NR4A2 327-598 Hormone_recep (domain begin residue: 327, domain end residue: 598), P43354.
T2 chain: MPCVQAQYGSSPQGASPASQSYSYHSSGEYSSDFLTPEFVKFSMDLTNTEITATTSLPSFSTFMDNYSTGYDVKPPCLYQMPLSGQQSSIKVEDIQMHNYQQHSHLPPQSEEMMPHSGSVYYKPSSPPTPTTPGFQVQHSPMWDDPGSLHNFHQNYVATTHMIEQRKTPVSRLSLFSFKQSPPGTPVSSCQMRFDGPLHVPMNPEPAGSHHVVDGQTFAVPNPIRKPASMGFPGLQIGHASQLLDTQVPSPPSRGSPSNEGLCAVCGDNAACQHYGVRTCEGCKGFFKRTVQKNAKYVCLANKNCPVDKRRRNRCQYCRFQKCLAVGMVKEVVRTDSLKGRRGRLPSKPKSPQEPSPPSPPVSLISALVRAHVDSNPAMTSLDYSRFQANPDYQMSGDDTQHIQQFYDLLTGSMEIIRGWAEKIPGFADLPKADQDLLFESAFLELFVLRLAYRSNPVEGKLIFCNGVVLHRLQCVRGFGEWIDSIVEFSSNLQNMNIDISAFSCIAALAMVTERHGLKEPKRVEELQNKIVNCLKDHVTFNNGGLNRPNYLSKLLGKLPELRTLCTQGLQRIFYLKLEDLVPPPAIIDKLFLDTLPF
An outline of the steps:
as §1

The target of experiment [6] is T3, NR1H4 256-474 Hormone_recep (domain begin residue: 256, domain end residue: 474), Q96RI1.
T3 chain: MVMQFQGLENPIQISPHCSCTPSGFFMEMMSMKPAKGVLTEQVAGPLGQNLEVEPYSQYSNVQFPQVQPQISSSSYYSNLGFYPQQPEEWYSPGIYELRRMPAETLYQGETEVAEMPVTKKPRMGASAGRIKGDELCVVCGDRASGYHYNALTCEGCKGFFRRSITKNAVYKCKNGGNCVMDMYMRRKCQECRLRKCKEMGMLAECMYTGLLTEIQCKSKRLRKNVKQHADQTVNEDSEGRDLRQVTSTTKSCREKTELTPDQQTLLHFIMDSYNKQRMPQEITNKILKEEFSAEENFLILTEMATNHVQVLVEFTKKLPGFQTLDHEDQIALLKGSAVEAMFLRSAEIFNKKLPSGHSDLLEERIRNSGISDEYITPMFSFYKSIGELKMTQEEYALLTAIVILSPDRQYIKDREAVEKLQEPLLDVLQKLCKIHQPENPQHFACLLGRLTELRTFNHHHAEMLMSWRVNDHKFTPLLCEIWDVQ
The gist of the method: as §1

The target in experiment [7] is T4, NR4A3 356-626 Hormone_recep (domain begin residue: 356, domain end residue: 626), Q92570.
T4 chain: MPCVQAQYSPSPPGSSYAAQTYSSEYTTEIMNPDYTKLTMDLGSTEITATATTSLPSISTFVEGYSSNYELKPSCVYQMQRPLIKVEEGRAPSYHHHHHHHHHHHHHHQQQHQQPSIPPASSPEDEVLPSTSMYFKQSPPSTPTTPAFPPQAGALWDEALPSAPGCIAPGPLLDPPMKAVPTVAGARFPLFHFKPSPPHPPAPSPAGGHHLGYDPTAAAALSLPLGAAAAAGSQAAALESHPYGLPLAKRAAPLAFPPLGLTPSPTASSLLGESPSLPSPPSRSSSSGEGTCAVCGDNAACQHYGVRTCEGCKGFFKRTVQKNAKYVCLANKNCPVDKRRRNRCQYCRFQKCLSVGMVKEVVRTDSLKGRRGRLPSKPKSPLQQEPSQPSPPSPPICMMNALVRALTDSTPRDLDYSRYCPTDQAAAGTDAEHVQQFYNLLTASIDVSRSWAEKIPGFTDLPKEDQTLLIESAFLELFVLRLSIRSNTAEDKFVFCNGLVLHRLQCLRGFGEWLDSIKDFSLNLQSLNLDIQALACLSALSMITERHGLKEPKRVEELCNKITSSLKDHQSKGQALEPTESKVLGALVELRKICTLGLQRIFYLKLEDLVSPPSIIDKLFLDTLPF
The gist of the method:
as §1

The target of experiment [8] is T5, NFKBIA 70-282 EF-hand_6 (domain begin residue: 70, domain end residue: 282), P25963.
T5 chain: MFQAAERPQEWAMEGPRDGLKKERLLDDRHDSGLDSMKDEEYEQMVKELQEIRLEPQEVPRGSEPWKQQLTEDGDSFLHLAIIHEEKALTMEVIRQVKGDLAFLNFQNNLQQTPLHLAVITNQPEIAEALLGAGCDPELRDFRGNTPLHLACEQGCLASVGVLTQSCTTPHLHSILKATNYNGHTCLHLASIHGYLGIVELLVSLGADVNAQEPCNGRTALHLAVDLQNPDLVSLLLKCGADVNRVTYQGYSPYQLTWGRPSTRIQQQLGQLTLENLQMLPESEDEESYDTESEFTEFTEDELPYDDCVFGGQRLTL
The gist of the method:
as §1

Experiment [9] deals with T6, MYL6 4-151 EF-hand_6 (domain begin residue: 4, domain end residue: 151), P60660.
T6 chain: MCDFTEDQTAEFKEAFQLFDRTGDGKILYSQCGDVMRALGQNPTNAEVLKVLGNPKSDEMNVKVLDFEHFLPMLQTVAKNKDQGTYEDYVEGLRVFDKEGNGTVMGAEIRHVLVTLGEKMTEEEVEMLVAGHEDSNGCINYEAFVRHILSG
An outline of the steps:
as §1

Experiment [10] addresses T7, NR2C1 355-603 Hormone_recep (domain begin residue: 355, domain end residue: 603), P13056.
T7 chain: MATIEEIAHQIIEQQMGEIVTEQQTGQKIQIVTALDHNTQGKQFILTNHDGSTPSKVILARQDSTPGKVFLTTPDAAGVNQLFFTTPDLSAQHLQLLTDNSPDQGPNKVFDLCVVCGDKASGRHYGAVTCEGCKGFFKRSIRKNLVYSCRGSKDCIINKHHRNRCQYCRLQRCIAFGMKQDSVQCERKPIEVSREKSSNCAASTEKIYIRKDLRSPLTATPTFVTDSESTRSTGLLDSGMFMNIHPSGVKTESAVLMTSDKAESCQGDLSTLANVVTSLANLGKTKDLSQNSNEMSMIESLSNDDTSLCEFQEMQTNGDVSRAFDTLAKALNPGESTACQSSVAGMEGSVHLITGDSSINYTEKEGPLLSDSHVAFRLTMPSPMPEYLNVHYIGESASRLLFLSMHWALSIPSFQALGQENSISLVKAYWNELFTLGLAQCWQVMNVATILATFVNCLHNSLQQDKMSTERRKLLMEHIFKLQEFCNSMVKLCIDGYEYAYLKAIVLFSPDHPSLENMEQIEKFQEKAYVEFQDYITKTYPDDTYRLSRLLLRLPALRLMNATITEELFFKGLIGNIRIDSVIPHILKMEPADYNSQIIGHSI
The gist of the method: as §1

Experiment [11] addresses T8, NR1H2 203-460 Hormone_recep (domain begin residue: 203, domain end residue: 460), P55055.
T8 chain: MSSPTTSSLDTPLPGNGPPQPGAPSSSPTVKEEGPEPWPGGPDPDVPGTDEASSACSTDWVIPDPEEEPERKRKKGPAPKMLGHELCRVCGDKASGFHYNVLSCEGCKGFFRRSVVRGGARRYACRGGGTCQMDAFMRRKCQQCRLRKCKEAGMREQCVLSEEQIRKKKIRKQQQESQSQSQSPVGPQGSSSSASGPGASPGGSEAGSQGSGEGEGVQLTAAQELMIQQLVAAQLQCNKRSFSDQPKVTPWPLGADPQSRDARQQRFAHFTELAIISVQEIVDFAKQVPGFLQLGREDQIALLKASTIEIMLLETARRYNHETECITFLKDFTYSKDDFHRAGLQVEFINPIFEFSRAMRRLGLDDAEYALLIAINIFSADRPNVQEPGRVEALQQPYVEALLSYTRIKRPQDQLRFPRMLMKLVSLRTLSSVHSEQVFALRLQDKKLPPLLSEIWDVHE
An outline of the steps:
as §1

Chain of MSH6 89-203 PWWP (domain begin residue: 89, domain end residue: 203), P52701 (P52701 whole entry, the tested form may be a part): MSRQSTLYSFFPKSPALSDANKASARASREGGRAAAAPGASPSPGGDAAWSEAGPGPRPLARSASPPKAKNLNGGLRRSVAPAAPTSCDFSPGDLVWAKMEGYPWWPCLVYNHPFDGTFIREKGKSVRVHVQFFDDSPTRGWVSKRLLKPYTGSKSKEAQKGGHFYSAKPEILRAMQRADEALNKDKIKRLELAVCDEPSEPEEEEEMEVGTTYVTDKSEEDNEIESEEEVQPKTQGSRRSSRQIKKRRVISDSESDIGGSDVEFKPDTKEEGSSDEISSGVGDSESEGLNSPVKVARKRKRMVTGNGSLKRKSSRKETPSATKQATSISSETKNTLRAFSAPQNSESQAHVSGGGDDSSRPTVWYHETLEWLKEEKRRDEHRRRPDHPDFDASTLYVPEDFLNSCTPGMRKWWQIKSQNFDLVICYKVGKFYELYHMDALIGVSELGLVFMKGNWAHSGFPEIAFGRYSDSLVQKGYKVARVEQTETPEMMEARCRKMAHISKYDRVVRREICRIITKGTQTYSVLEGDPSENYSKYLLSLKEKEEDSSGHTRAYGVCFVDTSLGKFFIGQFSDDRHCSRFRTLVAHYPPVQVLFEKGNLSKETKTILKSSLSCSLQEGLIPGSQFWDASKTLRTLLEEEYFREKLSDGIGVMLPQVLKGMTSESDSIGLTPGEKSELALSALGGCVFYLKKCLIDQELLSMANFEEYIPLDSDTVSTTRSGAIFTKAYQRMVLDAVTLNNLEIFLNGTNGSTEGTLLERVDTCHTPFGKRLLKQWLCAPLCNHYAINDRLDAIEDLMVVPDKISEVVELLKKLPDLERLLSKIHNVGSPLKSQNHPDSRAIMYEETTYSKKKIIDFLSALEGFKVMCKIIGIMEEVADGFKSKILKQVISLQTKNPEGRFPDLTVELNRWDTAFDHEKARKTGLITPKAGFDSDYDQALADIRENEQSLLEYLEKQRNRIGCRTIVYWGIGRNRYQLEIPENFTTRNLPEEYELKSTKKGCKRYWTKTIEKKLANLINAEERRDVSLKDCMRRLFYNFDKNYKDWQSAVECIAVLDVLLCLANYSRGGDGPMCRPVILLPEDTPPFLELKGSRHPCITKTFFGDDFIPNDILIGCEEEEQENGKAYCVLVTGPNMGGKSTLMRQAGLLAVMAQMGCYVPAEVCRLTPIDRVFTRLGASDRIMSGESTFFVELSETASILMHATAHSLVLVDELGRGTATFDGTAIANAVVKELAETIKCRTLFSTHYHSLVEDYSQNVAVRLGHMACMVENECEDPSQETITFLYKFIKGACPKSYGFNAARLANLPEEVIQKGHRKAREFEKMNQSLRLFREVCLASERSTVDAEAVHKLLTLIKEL
Chain of SETD1A 2-220 RRM_1 (domain begin residue: 2, domain end residue: 220), O15047 (O15047 whole entry): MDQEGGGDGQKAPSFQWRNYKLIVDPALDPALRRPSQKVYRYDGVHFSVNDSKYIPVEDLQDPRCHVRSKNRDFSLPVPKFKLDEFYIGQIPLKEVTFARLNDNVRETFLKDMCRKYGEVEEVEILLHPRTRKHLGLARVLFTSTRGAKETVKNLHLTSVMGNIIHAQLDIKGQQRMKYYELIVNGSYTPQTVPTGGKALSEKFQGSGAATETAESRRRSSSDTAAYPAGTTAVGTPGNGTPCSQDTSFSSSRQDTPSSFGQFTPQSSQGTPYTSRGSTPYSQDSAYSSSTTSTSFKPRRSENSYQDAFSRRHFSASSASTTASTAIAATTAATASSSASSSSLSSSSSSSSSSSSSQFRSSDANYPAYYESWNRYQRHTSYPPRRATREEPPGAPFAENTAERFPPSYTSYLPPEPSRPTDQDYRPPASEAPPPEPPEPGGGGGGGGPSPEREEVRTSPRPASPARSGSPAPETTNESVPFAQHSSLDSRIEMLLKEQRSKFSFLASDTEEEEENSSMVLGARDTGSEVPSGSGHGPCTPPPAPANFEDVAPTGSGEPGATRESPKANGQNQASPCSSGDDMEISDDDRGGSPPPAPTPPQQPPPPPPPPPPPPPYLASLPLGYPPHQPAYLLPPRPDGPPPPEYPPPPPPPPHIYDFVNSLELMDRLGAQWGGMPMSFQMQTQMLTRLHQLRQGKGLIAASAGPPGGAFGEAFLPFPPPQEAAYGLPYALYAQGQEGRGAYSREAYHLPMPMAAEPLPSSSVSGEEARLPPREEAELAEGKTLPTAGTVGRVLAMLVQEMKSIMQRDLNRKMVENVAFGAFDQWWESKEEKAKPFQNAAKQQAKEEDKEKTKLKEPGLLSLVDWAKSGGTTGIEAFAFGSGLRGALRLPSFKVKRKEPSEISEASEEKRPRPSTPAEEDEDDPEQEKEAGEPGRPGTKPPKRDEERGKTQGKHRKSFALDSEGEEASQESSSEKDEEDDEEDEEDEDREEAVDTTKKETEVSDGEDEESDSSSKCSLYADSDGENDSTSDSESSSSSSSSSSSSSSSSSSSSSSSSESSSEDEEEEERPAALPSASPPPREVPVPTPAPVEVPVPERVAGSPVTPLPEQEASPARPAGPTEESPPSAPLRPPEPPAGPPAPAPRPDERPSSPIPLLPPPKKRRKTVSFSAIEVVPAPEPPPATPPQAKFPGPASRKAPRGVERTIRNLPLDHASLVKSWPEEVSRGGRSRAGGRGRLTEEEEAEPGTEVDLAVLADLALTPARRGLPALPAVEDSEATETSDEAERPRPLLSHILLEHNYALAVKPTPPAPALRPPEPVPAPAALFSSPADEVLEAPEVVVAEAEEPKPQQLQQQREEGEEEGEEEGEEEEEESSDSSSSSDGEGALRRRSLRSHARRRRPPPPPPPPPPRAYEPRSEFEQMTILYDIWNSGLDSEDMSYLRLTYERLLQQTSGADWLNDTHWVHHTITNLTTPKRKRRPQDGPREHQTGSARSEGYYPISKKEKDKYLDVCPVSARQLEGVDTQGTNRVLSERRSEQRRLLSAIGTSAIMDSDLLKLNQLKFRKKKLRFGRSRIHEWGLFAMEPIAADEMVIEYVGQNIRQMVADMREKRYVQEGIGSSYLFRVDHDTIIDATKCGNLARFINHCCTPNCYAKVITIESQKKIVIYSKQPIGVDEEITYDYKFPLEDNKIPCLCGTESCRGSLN
Chain of NR5A1 221-461 Hormone_recep (domain begin residue: 221, domain end residue: 461), Q13285 (Q13285 whole entry): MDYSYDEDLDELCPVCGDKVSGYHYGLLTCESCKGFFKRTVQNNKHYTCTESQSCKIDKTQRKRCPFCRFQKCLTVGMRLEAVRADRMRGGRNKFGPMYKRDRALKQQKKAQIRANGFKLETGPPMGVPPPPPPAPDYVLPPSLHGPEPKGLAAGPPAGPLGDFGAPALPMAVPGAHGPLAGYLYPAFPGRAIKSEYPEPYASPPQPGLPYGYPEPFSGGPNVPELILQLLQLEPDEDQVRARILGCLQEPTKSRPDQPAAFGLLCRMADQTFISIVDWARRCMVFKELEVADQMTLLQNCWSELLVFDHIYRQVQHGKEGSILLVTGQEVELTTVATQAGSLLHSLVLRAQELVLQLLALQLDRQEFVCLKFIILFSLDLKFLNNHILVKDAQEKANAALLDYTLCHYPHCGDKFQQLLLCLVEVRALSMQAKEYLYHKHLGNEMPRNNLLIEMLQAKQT

Turning to TSYDPWVMEGMTQVVA, the “phage ELISA signal ratio” value in experiment [1] was found to be 6.43; in experiment [2], 7.68.
For the molecule QDEDVWWAWMMGLGME, in [3], the “phage ELISA signal ratio” value was 8.99.
Turning to PYHDSWFYWPGLTEGV, the “phage ELISA signal ratio” value in [4] turned out to be 5.49.
On to DYMAIWDHIPLKDAGF, for which the “phage ELISA signal ratio” value in [1] is 6.88.
GWSPWYEGRGVDWMTW: in experiment [5], the “phage ELISA signal ratio” value worked out at 5.78.
For LAFGEWLDKEIGLAYF, in [6], the “phage ELISA signal ratio” value turned out to be 14.3.
On to QQEPWWWMDWDFQQAE, for which, in experiment [7], the “phage ELISA signal ratio” value was determined as 4.47.
As for WFGMEPEEQSMEWQKW, the “phage ELISA signal ratio” value in experiment [8] worked out at 6.64.
With SADSMYPELDWLVWAM, the “phage ELISA signal ratio” value in experiment [3] was found to be 10.
As to SPFDFWPLQSWWFKTM, the “phage ELISA signal ratio” value in [5] is 9.75.
Consider SHDMYEMIMWFFYQTE, for which, in experiment [5], the “phage ELISA signal ratio” value was 14.5.
In the case of TMMPIWSEGQWWWGHI, the “phage ELISA signal ratio” value in experiment [9] came to 3.17.
On to TELPPLPYAWQDYAHW, for which the “phage ELISA signal ratio” value in [10] amounted to 24.8.
For WQEWLDYTVESQYTLV, the “phage ELISA signal ratio” value in experiment [6] came to 7.27.
For the molecule QEWQAWMLSMEEGEMM, the “phage ELISA signal ratio” value in experiment [3] came to 15.5.
Regarding WGPFLSFQYAVDPTQE, the “phage ELISA signal ratio” value in experiment [10] was 19.1.
Regarding DNPNLTPGLWSWYTFF, the “phage ELISA signal ratio” value in [11] came to 11.4.
With QPLPPPPPPSSIPAPA, the “phage ELISA signal ratio” value in experiment [8] turned out to be 5.2.
For QWWVFHVGDQMYWAYV, the “phage ELISA signal ratio” value in [9] was 3.08.
As for DHWWVWGWEAEEYIMP, in [11], the “phage ELISA signal ratio” value was found to be 13.9.
Regarding NQWGPYWSFSFVPMDW, the “phage ELISA signal ratio” value in [10] turned out to be 8.51.
Consider EWFTDHNGADVWLELP, for which the “phage ELISA signal ratio” value in experiment [8] came to 4.99.
On to AAPGSWDYSLLEFHYL, for which the “phage ELISA signal ratio” value in [10] turned out to be 3.03.
Regarding WVDEWTDVVQPMYYYD, in [8], the “phage ELISA signal ratio” value was found to be 18.3.
For the molecule EMLLDQQMWEWVQAMS, the “phage ELISA signal ratio” value in experiment [3] was determined as 26.9.
In the case of YFYTQVNGIWYKWVLS, the “phage ELISA signal ratio” value in [9] came to 4.86.
For PYTGIWFGEYLHNFIP, in experiment [10], the “phage ELISA signal ratio” value was 9.25.
Take MYRAPDAYDDHQVYVS: the “phage ELISA signal ratio” value in experiment [8] came out at 7.46.
